The source of these data is PubChem BioAssay.

A short description of assay [1]: StAR promoter reporter inhibitors, counter-screen for LRH-1 inverse agonist project, cell-based, luminescence, high throughput (AID 651611; in the data active means inhibition above about 28%). The conditions noted are these: StAR promoter luciferase reporter counterscreen, at 3.6 µM, active compounds read high.
In assay [2] the target is Nuclear receptor subfamily 5 group A member 2 (Homo sapiens) (UniProt O00482). Kind of assay: NR5A2 activity suppression in reporter cells – cell-based, luminescence, confirmation (AID 651613; in the data active means inhibition above about 42%;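 further: HEK293T cells co-transfected with LRH-1 and StAR promoter luciferase reporter; 0% = vehicle wells and 100% = parental cells lacking receptor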). The settings on record: cell-based LRH-1 luciferase reporter, inverse agonism; at 3.6 µM; active compounds read high.
In assay [3] the target is Steroidogenic factor 1 (Homo sapiens) (UniProt Q13285). As to the kind of experiment: inverse agonism at SF1 nuclear receptor – cell-based, luminescence, high throughput, counter-screen for LRH-1 inverse agonist project (AID 651614; in the data active means inhibition above about 44%;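 further: cells cotransfected with StAR promoter reporter and SF1 expression vector; 0% = vehicle on cells with receptor and 100% = vehicle on cells lacking receptor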). The conditions noted are these: cell-based SF1 luciferase reporter, at 3.6 µM, active compounds read high.
The nature of assay [4]: compounds suppressing VP16-driven luciferase signal – cell-based, luminescence, high throughput, counter-screen for LRH-1 inverse agonist project (AID 651615). The settings on record: Gal4-VP16 luciferase reporter cells, at 3.6 µM, active compounds read high. For orientation: The purpose of a counterscreen is to sort out artefacts and off-target activity.

Unmarked numbers belong to inactive results. The source made the active and inactive calls. Unless noted, no stated cut-off is given here; in the data, active means inhibition above about 33%; inactive means the rest.

Nuclear receptor subfamily 5 group A member 2 (Homo sapiens), sequence (O00482 whole entry, looked up): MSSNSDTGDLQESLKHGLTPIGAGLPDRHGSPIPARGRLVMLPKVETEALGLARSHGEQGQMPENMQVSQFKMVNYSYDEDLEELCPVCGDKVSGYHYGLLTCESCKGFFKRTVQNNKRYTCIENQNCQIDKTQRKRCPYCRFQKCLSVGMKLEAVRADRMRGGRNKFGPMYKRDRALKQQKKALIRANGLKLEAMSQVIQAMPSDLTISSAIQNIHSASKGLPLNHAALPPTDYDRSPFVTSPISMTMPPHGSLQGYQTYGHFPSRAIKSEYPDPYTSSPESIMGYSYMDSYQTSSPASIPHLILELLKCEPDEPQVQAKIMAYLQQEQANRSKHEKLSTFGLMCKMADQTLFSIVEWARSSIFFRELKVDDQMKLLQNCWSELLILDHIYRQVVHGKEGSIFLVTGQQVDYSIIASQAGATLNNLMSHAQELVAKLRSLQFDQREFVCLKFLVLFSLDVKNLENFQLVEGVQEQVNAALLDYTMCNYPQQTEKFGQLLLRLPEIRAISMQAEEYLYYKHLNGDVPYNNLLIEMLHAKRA
Steroidogenic factor 1 (Homo sapiens), sequence (Q13285 whole entry, looked up, the tested form may be a part): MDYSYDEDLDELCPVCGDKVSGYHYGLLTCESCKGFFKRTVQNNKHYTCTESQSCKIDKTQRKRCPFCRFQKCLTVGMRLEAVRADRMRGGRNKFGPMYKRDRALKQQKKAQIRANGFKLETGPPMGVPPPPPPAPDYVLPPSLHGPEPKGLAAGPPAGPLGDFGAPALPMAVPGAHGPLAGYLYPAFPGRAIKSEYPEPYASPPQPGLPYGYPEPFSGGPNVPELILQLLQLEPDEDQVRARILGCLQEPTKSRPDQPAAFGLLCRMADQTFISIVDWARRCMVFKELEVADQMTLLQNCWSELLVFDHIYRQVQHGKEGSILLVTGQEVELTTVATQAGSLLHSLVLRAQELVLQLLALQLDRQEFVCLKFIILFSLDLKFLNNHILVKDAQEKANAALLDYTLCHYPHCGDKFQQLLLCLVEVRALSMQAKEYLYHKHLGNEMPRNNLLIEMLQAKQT

Usually inhibition stands for the relative decrease from the control value, in per cent. With `c1ccc(-c2nc(NCc3cccnc3)c3oc4ccccc4c3n2)cc1`, the inhibition is 19.2% in assay [1], 62.4% (active) in assay [2], 60.6% (active) in assay [3] and -22.9% in assay [4].
As for `CC1CCCC(C)N1C(=O)COC(=O)CCC1CCCC1` (centres undefined), the inhibition is 3.25% in assay [1], 51.2% (active) in assay [2], 52.9% (active) in assay [3] and 2.94% in assay [4].
Regarding `O=C(CCl)Nc1cccc2ncccc12`, the inhibition in assay [1] was 55.6% (active); in assay [2] it was 61.7% (active); in assay [3], 60.9% (active); in assay [4], -58.5%.
For `O=C(CSc1ccccn1)Nc1nonc1[N+](=O)[O-]`, the inhibition in assay [1] is 10.8%; in assay [2], 16.9%; in assay [3] it was 26.5%; in assay [4] it was -15.1%.
For `O=c1c2ccc(Cl)cc2nc(-c2cccc(C(F)(F)F)c2)n1O`, the inhibition is 26.8% in assay [1], 42.6% (active) in assay [2], 35.4% in assay [3] and 46.2% (active) in assay [4].
As to `NC(=O)C1CCN(C(=O)COc2ccc3c4c(c(=O)oc3c2)CCC4)CC1`, the inhibition in assay [1] is 5.21%; in assay [2] it was 42.7% (active); in assay [3], 36.4%; in assay [4], -10.9%.
For the molecule `COc1ccc(-c2c(C)cc3oc(=O)cc(-c4ccccc4)c3c2C)cc1`, the inhibition in assay [1] was 10.6%; in assay [2], 54.8% (active); in assay [3], 45.4% (active); in assay [4], 17.3%.
Regarding `Cc1ccc(Cl)cc1NC(=O)COC(=O)CC(C)(C)C`, the inhibition in assay [1] was 28.3% (active); in assay [2], 62.4% (active); in assay [3], 60.2% (active); in assay [4], -10.5%.
As to `CC(=O)COc1ccc2c(-c3cccc([N+](=O)[O-])c3)cc(=O)oc2c1`, the inhibition in assay [1] was 7.05%; in assay [2], 67.2% (active); in assay [3], 51.8% (active); in assay [4] it was 0.45%.
With `O=C1CCc2cc(OCCCCc3nnnn3C3CCCCC3)ccc2N1`, the inhibition in assay [1] is 12.9%; in assay [2] it was 54% (active); in assay [3] it was 49.8% (active); in assay [4], 9.24%.
On to `Cc1ccc(-c2nc3ncccc3o2)cc1NC(=O)c1ccc([N+](=O)[O-])o1`, for which the inhibition in assay [1] was 24.2%; in assay [2], 57.8% (active); in assay [3], 69.4% (active); in assay [4] it was -15.3%.
As to `CN(CCC#N)Cc1cc(=O)oc2ccc3ccccc3c12`, the inhibition in assay [1] is 13.8%; in assay [2], 55.2% (active); in assay [3] it was 46.2% (active); in assay [4] it was 5.57%.
Consider `N#Cc1ccccc1NC(=O)c1ccccc1OCC(=O)Nc1ccc2c(c1)oc1ccccc12`, for which the inhibition in assay [1] was 13.3%; in assay [2], 33.9%; in assay [3], 23.9%; in assay [4], 4.76%.
Take `CCOC(=O)c1cc2sccc2n1CC(=O)Nc1ccc2c(c1)OCCO2`: the inhibition in assay [1] was 7.97%; in assay [2], 55.1% (active); in assay [3], 52.2% (active); in assay [4], -2.96%.
`CC(C)(C)C(=O)N1CCN(c2ccc(NC(=O)c3ccc([N+](=O)[O-])o3)cc2)CC1`: the inhibition in assay [1] is 11.1%; in assay [2] it was 59.7% (active); in assay [3], 68.6% (active); in assay [4], -12.6%.
In the case of `CCOc1ccc(NC(=O)COC(=O)c2ncc(Cl)c(Cl)c2Cl)cc1`, the inhibition in assay [1] was 21.6%; in assay [2] it was 38.4%; in assay [3] it was 36.8%; in assay [4], -18.7%.
For `CC(=O)Nc1cc(-c2cccc(F)c2)cn2c(-c3ccc(S(C)(=O)=O)cc3)cnc12`, the inhibition was 8.88% in assay [1], 50.2% (active) in assay [2], 54.6% (active) in assay [3] and -14.3% in assay [4].
`Cc1cc2oc(=O)cc(-c3ccccc3)c2c(C)c1-c1ccc(C#N)cc1`: the inhibition was 4.09% in assay [1], 69% (active) in assay [2], 62.7% (active) in assay [3] and 13.8% in assay [4].
In the case of `Cc1cc(NC(=O)c2ccc([N+](=O)[O-])o2)ccc1NC(=O)c1ccco1`, the inhibition was 1.92% in assay [1], 50.6% (active) in assay [2], 55.5% (active) in assay [3] and -13.8% in assay [4].
For `Cc1ccc(C(O)(C(=O)NN(C(=O)c2ccccc2)c2ccccc2)c2ccc(C)cc2)cc1`, the inhibition is 8.63% in assay [1], 65.8% (active) in assay [2], 62.9% (active) in assay [3] and 12.3% in assay [4].
As to `CC1CCCC(C)N1C(=O)COC(=O)Cc1ccc(F)cc1` (centres undefined), the inhibition is -0.44% in assay [1], 47.2% (active) in assay [2], 44.5% (active) in assay [3] and 3.23% in assay [4].
In the case of `COc1ccc(CCNC(=O)CSc2nc3[nH]ncc3c(=O)n2-c2ccc(C)c(Cl)c2)cc1OC`, the inhibition was 13.2% in assay [1], 61.3% (active) in assay [2], 56.5% (active) in assay [3] and -6.41% in assay [4].
For `Cc1ccc(CN2CCC[C@]3(N[C@H](c4ccc(C(F)(F)F)cc4)[C@@H]4C(=O)N(Cc5ccccc5)C(=O)[C@@H]43)C2=O)cc1`, the inhibition in assay [1] was -2.71%; in assay [2], 24.8%; in assay [3], 28.4%; in assay [4], 22%.
`COc1ccc(C2=CC(=O)OC3(CCCCC3)O2)cc1`: the inhibition in assay [1] was 15.4%; in assay [2], 63.9% (active); in assay [3], 45.4% (active); in assay [4] it was 6.01%.
Consider `O=C(COC(=O)Cc1ccccc1[N+](=O)[O-])NCc1ccc(Cl)cc1`, for which the inhibition was 11.3% in assay [1], 37.2% in assay [2], 34.4% in assay [3] and -5.74% in assay [4].
The corresponding values for `O=C1C=C(NCc2ccco2)C2(CCCCC2)O1` are -2.64%, 43.1% (active), 46.6% (active) and 10.7%.
